# Test results taken from PubChem BioAssay (NCATS).
# “And” between values parts separate entries of the source, which are not always exact repeats. Equal entries are not always repeated. Results filed as inconclusive are left out. Some structures have more than one record in an assay (separate samples or runs), and their calls can disagree. The source made the active and inactive calls. Unless noted, calls follow the shape of the dose curve; as a rule, active = well fitted curve in the direction sought with a large enough effect; inconclusive = small, poorly fitted or top-dose-only effect, or another doubt; inactive = no such curve, though single readings can be large; an effect the other way counts as inactive or inconclusive.
# Legend:
# [1] = AP1 Signaling Pathway (AID 357; active = well fitted curve in either direction with a large enough effect, not every such curve was filed as active;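 also: ME-180 reporter cells stimulated with EGF at its EC50 level; % is scaled to controls: 0 for no effect and ±100 for the full control effect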); conditions: ME-180 AP-1-bla reporter, EGF-induced, beta-lactamase ratio, 5 h; at 17.2 µM (top of the series)
# Outline: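 Cells are seeded overnight, exposed to compound titrations and an EC50 level of EGF for 5 hours at 37 °C, then loaded with CCF4 dye for 2.5 hours. Beta-lactamase activity under the AP-1 element is read as a blue/green ratio.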
# [2] = target: Cytochrome P450 1A2 (Homo sapiens) (UniProt P05177); experiment: p450-cyp1a2 (AID 410; calls by dose curve; also: potency is read from the fitted curve at half-maximal effect)
# Outline: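 Human CYP1A2 (20nM) demethylated Luciferin-ME at its Km (100uM) in 100mM KPO4. After 10 min compound preincubation, NADPH regeneration ran the reaction 60 min at room temperature. Luciferin was read by luminescence, normalized to 57 uM furafylline.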
# [3] = Stat Signaling Pathway (AID 446; active = well fitted curve in either direction with a large enough effect, not every such curve was filed as active;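 also: ME-180 cervical cancer cells given 40 pM IL-6 alongside compound; SIE-controlled beta-lactamase reporter measured as 460/530 nm FRET emission ratio; % is scaled to controls: 0 for no effect and ±100 for the full control effect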); conditions: ME-180 (cervical carcinoma) SIE beta-lactamase reporter, IL-6 stimulated, 5 h; at 17.2 µM (top of the series)
# Outline: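 IL-6/STAT signaling read in ME-180 cells via an SIE beta-lactamase reporter. Stimulus was 40 pM IL-6 (its AC50) for 5 hrs, so both activation and inhibition register.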
# [4] = target: Glucocorticoid receptor (Homo sapiens) (UniProt P04150); experiment: GR-GFP Redistribution (AID 450;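 active = compounds whose dose series gives a full or clear partial fitted curve of increased nuclear translocation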; also: potency is read from the fitted curve at half-maximal effect); conditions: U2OS GR-GFP nuclear translocation, laser cytometry, 2 h
# [5] = target: Glucocorticoid receptor (Homo sapiens) (UniProt P04150); experiment: GR-EFC Redistribution (AID 451; calls by dose curve; also: potency is read from the fitted curve at half-maximal effect); conditions: CHO-K1 GR-EFC translocation, beta-gal luminescence, 2 h
# Outline: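 CHO-K1 cells stably expressing nuclear-localized β-gal enzyme acceptor and GR fused C-terminally to the enzyme donor fragment; ligand-driven nuclear translocation restores β-gal by complementation. Compounds titrated up to 46 uM final, 2 h at 37 °C; luminescence read.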
# [6] = target: Mitogen-activated protein kinase 10 (Mus musculus) (UniProt Q61831); experiment: JNK3 AlphaScreen Assay (AID 530; active = well fitted curve in either direction with a large enough effect, not every such curve was filed as active;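 also: kinase came from lysate of stimulated human HepG2 cells; signal reports phosphorylation of biotinylated GST-cJun 1-79 at Ser73 with 10 µM ATP; % is scaled to controls: 0 for no effect and ±100 for the full control effect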)
# Outline: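 JNK3 came from HepG2 lysates pre-activated with IL-1beta and TNF-alpha and phosphorylated biotinylated GST-cJun (1-79) at 10 uM ATP, pH 7.6, room temperature. Compounds were titrated. AlphaScreen signal used anti-phospho-cJun (Ser73) antibody.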
# [7] = target: 3',5'-cyclic-AMP phosphodiesterase 4B (Homo sapiens) (UniProt Q07343); experiment: qHTS Assay for Inhibitors of PDE-IV (AID 607; active = well fitted activation curve with a large enough effect in the main read-out, with a control signal flat, not every such curve was filed as active; also: potency is read from the fitted curve at half-maximal effect)
# Outline: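 Live HEK293 cells with a modified cyclic nucleotide-gated (CNG) channel report intracellular cAMP via membrane-potential dye fluorescence (ex 535/em 590 nm). Endogenous PDE-IV was targeted. Compounds were tested at up to 22.9 uM final; RO 20-1724 100 uM served as control.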
# [8] = target: Cytochrome P450 3A4 (Homo sapiens) (UniProt P08684); experiment: qHTS Assay for Activators of Cytochrome P450 3A4 (AID 885); also: nearly all actives have a fitted effect of over 65% in size
# Outline: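 Quantitative HTS format: compounds preincubated with 20nM human CYP3A4 and Luciferin-PPXE substrate at KM, reaction started by NADPH regeneration, stopped after 60 min, luciferase luminescence read 20 min later.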
# [9] = target: Cytochrome P450 2D6 (Homo sapiens) (UniProt P10635); experiment: qHTS Assay for Inhibitors and Substrates of Cytochrome P450 2D6 (AID 891); also: potency is read from the fitted curve at half-maximal effect; nearly all actives have a fitted effect of over 60% in size
# Outline: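 Human CYP2D6 (5 nM) with 30 uM Luciferin-ME EGE (at Km) in 100 mM KPO4, compound preincubated 10 min, then NADPH regeneration system for 60 min at room temperature. Luciferin read by luminescence; normalized to 1.43 uM quinidine.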
# [10] = qHTS Assay for Lipid Storage Modulators (AID 1519; calls by dose curve); conditions: Drosophila S3 cells, BODIPY lipid droplet/cell ratio, laser cytometry, cells loaded with oleic acid
# Outline: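 Cells seeded at 5,000 per well were treated with compounds over a concentration series and loaded with oleic acid (400 uM, as added). Lipid droplet fluorescence (488 nm excitation, 500-530 nm channel) was read by laser-scanning cytometry and normalized to 20 uM Triacsin C.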
# [11] = target: Ubiquitin carboxyl-terminal hydrolase 1 (Homo sapiens) (UniProt O94782); experiment: Inhibitors of USP1/UAF1: Pilot qHTS (AID 504865);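 also: rhodamine fluorescence freed from ubiquitin-rhodamine substrate followed over time; top concentration of the series differs between compounds; % is scaled to controls: 0 for no effect and ±100 for the full control effect; nearly all actives have a fitted effect of over 35% in size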
# Outline: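 In 50mM HEPES pH 7.8 containing 0.5mM EDTA, 1mM TCEP, 0.1 mg/ml BSA and 0.01% Tween-20, 1nM USP1/UAF1 is exposed to compound for 15 min, then Ub-Rho (150nM final) is added and fluorescence is read over time.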
# [12] = target: DNA dC->dU-editing enzyme APOBEC-3G (Homo sapiens) (UniProt Q9HC16); experiment: qHTS for inhibitors of Vif-A3G interactions: Validation (AID 588379); also: 0% is about no effect
# Outline: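 HeLa cells stably expressing Vif and A3G-eYFP, 700 cells/well, incubated overnight at 37 deg C, then exposed to compound overnight at 37 deg C. Inhibition of Vif-mediated degradation read as increased yellow fluorescence (Ex 488/Em 500-530) by laser-scanning cytometry.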
# [13] = system: Zika virus NS2B-NS3 protease; experiment: Primary screen GU AMC qHTS for Zika virus inhibitors (AID 1347154);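 also: 0% = no-inhibitor control and -100% = no-enzyme control; nearly all actives have a fitted effect of over 70% in size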
# Outline: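 Unlinked Zika NS2B hydrophilic domain/NS3 protease domain noncovalent complex (25 nM final) in 10 mM Tris-HCl pH 8.0, 0.01% Tween 20, with AMC peptide substrate. Fluorescence (ex 340, em 450 nm) change over 15 min, room temperature; percent inhibition fitted to 4-parameter Hill equation.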
# [14] = target: Cytochrome P450 3A4 (Homo sapiens) (UniProt P08684); experiment: qHTS Assay for Inhibitors and Substrates of Cytochrome P450 3A4 (AID 884); also: % is scaled to controls: 0 for no effect and ±100 for the full control effect; nearly all actives have a fitted effect of over 50% in size
# Outline: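 20 nM human CYP3A4 with 25 uM Luciferin-PPXE (at KM) in 200 mM KPO4, preincubated 10 min with compound; NADPH regeneration started a 60 min RT reaction. Luciferin detected by luminescence, normalized to 57 uM ketoconazole as full inhibition.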
# [15] = Primary qHTS for small molecule stabilizers of the endoplasmic reticulum resident proteome: Secreted ER Calcium Modulated Protein (SERCaMP) assay (AID 1508630); also: % is scaled to controls: 0 for no effect and ±100 for the full control effect
# Outline: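 GLuc-SERCaMP-expressing SH-SY5Y cells, pretreated 16 h with compound, are challenged with thapsigargin to empty ER calcium stores; after 4 h, coelenterazine is added directly to the medium and luminescence is imaged.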
# [16] = qHTS profiling of the MIPE4 collection as inhibitors of Plasmodium falciparum (DD2) proliferation (AID 743345; call rule not given here); conditions: P. falciparum Dd2 in erythrocytes, SYBR Green DNA, 72 h; at 28.5 µM (top of the series)
# Outline: (§1)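 Erythrocytes infected with P. falciparum (0.3% parasitemia, 2.5% hematocrit) incubated with compounds 72 h at 37 C, 5% CO2. Lysis with saponin/Triton buffer containing SYBR Green I, overnight at room temperature in the dark; DNA fluorescence (485/535 nm) normalised to 0.29 uM artemisinin and DMSO.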
# [17] = qHTS profiling of the MIPE4 collection as inhibitors of Plasmodium falciparum (HB3) proliferation (AID 743347; call rule not given here;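 also: plate controls were DMSO vehicle wells for no effect and artemisinin wells for full effect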); conditions: P. falciparum HB3 in erythrocytes, SYBR Green DNA, 72 h; at 28.5 µM (top of the series)
# Outline: as §1
# [18] = measured here: cell count channel max response
# [19] = measured here: lipid channel max response
# Cytochrome P450 1A2 (Homo sapiens), sequence (P05177 whole entry, looked up): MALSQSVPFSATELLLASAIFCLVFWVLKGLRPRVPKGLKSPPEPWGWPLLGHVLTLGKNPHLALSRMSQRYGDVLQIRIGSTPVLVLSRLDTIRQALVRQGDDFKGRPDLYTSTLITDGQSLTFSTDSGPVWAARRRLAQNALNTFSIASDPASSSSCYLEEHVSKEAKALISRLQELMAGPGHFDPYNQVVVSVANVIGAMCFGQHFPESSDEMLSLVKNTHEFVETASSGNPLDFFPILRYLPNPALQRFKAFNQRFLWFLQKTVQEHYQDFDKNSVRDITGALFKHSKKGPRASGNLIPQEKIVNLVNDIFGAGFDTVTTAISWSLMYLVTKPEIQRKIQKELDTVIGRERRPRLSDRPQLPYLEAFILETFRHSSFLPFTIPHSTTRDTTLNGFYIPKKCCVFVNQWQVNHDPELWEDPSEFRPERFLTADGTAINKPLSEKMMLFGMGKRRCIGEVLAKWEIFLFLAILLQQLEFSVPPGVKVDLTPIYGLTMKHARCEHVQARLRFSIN
# Glucocorticoid receptor (Homo sapiens), sequence (P04150 whole entry, looked up, the tested form may be a part): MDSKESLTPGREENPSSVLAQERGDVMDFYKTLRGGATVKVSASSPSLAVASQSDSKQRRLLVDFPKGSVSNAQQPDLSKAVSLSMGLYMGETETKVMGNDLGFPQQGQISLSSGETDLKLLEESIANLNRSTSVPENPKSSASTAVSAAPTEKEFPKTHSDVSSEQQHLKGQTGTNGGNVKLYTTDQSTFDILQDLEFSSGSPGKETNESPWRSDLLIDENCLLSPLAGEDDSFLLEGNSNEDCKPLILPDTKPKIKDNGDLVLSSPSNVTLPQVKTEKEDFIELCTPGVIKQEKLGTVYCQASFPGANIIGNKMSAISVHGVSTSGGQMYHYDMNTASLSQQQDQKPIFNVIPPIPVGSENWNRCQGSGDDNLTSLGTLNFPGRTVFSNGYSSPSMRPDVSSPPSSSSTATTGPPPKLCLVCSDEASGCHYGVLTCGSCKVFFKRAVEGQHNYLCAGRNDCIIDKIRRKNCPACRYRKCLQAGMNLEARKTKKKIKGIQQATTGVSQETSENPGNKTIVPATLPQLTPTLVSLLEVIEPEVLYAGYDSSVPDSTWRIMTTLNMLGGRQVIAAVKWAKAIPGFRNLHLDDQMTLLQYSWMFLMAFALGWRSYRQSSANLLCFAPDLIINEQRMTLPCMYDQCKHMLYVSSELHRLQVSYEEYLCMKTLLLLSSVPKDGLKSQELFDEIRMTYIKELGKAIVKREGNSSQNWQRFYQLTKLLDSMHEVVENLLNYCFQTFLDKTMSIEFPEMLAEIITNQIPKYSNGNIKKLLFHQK
# 3',5'-cyclic-AMP phosphodiesterase 4B (Homo sapiens), sequence (Q07343 whole entry, looked up): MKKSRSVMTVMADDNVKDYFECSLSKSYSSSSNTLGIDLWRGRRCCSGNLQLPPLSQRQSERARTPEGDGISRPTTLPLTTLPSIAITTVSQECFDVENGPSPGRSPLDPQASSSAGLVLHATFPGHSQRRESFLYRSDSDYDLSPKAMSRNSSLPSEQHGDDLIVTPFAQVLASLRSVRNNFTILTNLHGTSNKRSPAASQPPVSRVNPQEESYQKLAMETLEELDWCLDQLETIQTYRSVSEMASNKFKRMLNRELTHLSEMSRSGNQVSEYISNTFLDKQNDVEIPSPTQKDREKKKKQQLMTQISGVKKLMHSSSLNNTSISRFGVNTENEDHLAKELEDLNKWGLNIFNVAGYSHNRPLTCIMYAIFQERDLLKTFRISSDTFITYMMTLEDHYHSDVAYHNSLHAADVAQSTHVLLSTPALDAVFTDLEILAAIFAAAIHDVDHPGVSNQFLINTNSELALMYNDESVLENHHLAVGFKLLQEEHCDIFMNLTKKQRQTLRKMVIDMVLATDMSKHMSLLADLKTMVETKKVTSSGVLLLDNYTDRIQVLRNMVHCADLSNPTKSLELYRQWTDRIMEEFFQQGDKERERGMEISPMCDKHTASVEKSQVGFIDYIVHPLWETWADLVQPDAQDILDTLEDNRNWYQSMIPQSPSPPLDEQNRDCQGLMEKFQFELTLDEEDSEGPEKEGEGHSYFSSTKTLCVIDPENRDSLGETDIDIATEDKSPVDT
# Cytochrome P450 3A4 (Homo sapiens), sequence (P08684 whole entry, looked up): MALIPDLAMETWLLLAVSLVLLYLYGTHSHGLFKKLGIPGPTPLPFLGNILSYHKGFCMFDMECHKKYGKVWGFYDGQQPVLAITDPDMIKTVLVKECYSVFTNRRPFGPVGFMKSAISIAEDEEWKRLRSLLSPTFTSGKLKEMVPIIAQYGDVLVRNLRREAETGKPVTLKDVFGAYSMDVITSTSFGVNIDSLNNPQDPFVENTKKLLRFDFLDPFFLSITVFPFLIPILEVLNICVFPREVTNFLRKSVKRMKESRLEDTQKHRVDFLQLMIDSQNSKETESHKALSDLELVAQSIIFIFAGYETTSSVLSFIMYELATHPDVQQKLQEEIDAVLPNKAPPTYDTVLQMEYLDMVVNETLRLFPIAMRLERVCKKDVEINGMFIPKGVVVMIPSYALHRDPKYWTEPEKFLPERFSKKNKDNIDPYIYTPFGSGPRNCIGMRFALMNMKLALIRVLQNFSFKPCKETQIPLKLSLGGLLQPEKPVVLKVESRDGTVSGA
# Ubiquitin carboxyl-terminal hydrolase 1 (Homo sapiens), sequence (O94782 whole entry, looked up): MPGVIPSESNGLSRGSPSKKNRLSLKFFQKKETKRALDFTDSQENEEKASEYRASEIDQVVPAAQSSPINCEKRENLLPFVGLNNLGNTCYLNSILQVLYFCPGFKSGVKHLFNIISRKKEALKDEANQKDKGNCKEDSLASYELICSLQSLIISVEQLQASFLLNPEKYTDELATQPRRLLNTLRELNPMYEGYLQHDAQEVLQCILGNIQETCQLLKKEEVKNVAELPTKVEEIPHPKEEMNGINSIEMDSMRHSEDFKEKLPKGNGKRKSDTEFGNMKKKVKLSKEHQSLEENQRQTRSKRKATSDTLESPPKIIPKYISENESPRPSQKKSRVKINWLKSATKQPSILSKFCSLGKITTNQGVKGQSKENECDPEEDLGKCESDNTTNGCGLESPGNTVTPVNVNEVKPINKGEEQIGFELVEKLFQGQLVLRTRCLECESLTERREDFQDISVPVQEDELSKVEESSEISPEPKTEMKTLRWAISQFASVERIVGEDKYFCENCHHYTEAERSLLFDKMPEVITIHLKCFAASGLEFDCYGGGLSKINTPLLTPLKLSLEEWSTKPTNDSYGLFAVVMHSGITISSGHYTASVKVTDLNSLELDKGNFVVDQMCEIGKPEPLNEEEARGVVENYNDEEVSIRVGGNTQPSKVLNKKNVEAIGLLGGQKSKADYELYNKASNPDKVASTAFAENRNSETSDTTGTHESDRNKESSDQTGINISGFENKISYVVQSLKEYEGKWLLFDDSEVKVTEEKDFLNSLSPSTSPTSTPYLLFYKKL
# DNA dC->dU-editing enzyme APOBEC-3G (Homo sapiens), sequence (Q9HC16 whole entry, looked up): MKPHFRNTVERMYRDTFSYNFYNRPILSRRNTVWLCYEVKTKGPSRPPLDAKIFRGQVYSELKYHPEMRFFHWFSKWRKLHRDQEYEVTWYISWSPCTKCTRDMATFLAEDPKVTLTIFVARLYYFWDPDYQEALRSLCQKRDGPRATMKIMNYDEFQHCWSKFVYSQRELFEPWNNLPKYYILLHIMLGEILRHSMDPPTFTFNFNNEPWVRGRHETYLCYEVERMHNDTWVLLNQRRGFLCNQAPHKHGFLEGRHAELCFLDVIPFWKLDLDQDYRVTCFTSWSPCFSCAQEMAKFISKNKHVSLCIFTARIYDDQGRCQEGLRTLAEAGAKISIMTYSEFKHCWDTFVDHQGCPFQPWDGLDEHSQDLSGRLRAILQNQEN
# Cytochrome P450 2D6 (Homo sapiens), sequence (P10635 whole entry, looked up): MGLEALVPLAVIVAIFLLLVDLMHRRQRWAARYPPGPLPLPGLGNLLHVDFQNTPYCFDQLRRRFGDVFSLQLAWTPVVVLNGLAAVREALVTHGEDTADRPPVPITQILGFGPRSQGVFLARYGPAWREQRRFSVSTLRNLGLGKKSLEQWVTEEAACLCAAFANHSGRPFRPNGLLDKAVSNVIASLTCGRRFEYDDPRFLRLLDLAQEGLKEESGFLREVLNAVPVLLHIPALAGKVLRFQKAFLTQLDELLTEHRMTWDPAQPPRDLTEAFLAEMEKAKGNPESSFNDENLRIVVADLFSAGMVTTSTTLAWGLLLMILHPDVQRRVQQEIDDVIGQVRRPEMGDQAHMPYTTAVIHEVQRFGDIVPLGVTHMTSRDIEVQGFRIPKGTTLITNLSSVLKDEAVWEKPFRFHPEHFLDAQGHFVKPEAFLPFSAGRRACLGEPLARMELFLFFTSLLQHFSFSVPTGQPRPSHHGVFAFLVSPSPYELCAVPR
compound,measurement,setting,value
CCN(CC)CCOC(=O)C1(c2ccc([N+](=O)[O-])cc2)CCCC1,"activity change, negative = inhibition",[1],3.14% (inactive)
same,Potency,[2],3.98 µM (active) and 3.16 µM (active)
same,"activity, negative = inhibition",[3],6.83% (inactive)
same,Potency,[4],> 20.6 µM (inactive) and > 46 µM (inactive)
same,Potency,[5],> 20.6 µM (inactive) and > 46 µM (inactive)
same,Potency,[6],inactive
same,Potency,[7],inactive and 4.77 µM (active)
same,Potency,[8],inactive
same,Potency,[9],3.98 µM (active) and 5.01 µM (active)
same,"activity change, negative = inhibition",[10]; at 25.7 µM (top of the series),-0.418% (inactive)
same,"activity change, negative = inhibition",[10]; at 57.5 µM (top of the series),-3.02% (inactive)
same,max response,[10]; [18],-8.14% and -12.9%
same,max response,[10]; [19],-19.2% and -15.6%
same,Potency,[11],inactive
same,Potency,[12],inactive
same,Potency,[13],inactive
N[C@@H](C(=O)O)c1ccc(P(=O)(O)O)cc1,Potency,[2],20 µM (active)
same,Potency,[4],> 46 µM (inactive)
same,Potency,[5],> 46 µM (inactive)
same,Potency,[6],inactive
same,Potency,[7],inactive
same,"activity change, negative = inhibition",[10]; at 57.5 µM (top of the series),2.44% (inactive)
same,max response,[10]; [18],3.42%
same,max response,[10]; [19],7.2%
same,Potency,[11],inactive
same,Potency,[12],inactive
same,Potency,[13],inactive
CN1c2cc3c(cc2N=C(c2ccc(C(=O)O)cc2)c2ccccc21)C(C)(C)CCC3(C)C,Potency,[14],inactive
same,Potency,[13],inactive
same,Potency,[15],inactive
C[C@H](CCC(=O)O)[C@H]1CCC2C3CC[C@@H]4C[C@H](O)CC[C@]4(C)C3CC[C@@]21C (some centres undefined),"parasite growth remaining, % of DMSO control (lower = more inhibition)",[16],97.2%
same,"growth, % of control",[17],98.2%
same,Potency,[13],inactive
same,Potency,[15],inactive
